AID504770: E. coli YBA685 growth inhibition, screen for V. cholerae RctB inhibitors; E. coli YBA685 rctB-dependent plasmid, OD600 growth, 3 h; hits give low values; z-score (concentration not given with the values); 130,000 compounds, 0.27% hits; in the data active = z-score below about -2, passing the limit was not always enough
Mtb MbtI inh: blocks the Mycobacterium tuberculosis siderophore enzyme MbtI; purified MbtI enzyme, fluorescence intensity read-out; inhibition, % (test concentration not listed); 100,000 compounds, 0.89% hits; in the data active = inhibition mostly above about 56%, no sharp cut-off; inactive = mostly below about 77%
Mtb MenB inh: Mtb MenB enzyme inhibition; P9WNP5; MenB enzyme assay, absorbance read-out; inhibition, % (concentration not given with the values); 100,000 compounds, 0.43% hits; in the data active = inhibition above about 21%, passing the limit was not always enough
Polio RdRp inh: poliovirus RNA polymerase inhibition | poliovirus polymerase elongation, fluorescence polarization; hits give low values | % elongation, % (compound at 16.7 µg/mL) | 150,000 compounds, 0.66% hits; in the data active = % elongation below about 90%
Numbers without * were called inactive; . = no result shown; ! = not active in a repeat. Most compounds without a hit are left out; they make up all but 1.4% or so of the library.

SMILES | AID504770 | Mtb MbtI inh | Mtb MenB inh | Polio RdRp inh
CCNS(=O)(=O)c1ccc(NC(=O)Nc2cccc(Cl)c2Cl)cc1 | -0.8 | -17 | -17 | 100
CC(C)Cn1c(=S)[nH]c2cc(Cl)ccc21 | -0.55 | 85* | -27 | 78*
C=CCn1c(C(C)Oc2ccc(Cl)cc2Cl)n[nH]c1=S (stereo not given) | -0.75 | 38 | -16 | 103
Cc1cccc(/C=N/NC(=O)c2ccccn2)c1O | -2.3* | -6 | -78 | 104
O=c1oc2cc(Cl)c(O)c(Cl)c2s1 | -0.8 | 99* | -53 | 102
Cc1ccccc1OC(=O)Cn1c(=O)sc2ccccc21 | 1.1 | . | -19 | 104
CSCCC(C(=O)O)n1c(-c2ccc3ccccc3n2)n[nH]c1=S (stereo not given) | -1.1 | 47 | 1 | 101
CCC(C(=O)NC1CCCC1)N(C(=O)Cn1nnc(-c2ccc(C)cc2)n1)c1ccc2c(c1)OCCO2 (stereo not given) | 1.8 | 7 | 33* | 101
COC(=O)c1c(NC(=O)C(F)(F)F)sc2c1CCCC2 | -4.5 | . | -20 | 88*
Cc1cccc(N2CCN(C(=O)Nc3cn(CC(C)C)c(=O)c4ccccc34)CC2)c1C | . | . | . | 98
CN(C)C1(CNCc2nc3ccccc3c(=O)[nH]2)CCCCC1 | 0.35 | 19 | -43 | 95
CCCc1nc(=S)[nH][nH]1 | 0.45 | 69 | -10 | 101
CCCCS(=O)(=O)Nc1nccs1 | -0.6 | -4 | -15 | 99
CS(=O)(=O)NNc1nccc(-c2cccnc2)n1 | 0.1 | 87* | -18 | 101

Compound activity: PubChem BioAssay, ICCB-Longwood Screening Facility, Harvard Medical School
